Test results from ChEMBL document CHEMBL3433997, “St. Jude Leishmania screening dataset” (2016).

Tests used:
Format in all cases: functional
[1] = target: Solute carrier family 2, facilitated glucose transporter member 1 (Homo sapiens) (UniProt P11166); test: ST_JUDE_LEISH: Cytotoxicity at 2uM final concentration against transgenic Leishmania Mexicana promastigotes LmGLUT1 that are glucose transport deficient and complemented with the human glucose transporter GLUT1. Activity is measured by DNA content using SYBR green in vitro
[2] = target: Hexose transporter 1 (Plasmodium falciparum) (UniProt O97467); test: ST_JUDE_LEISH: Cytotoxicity at 2uM final concentration against transgenic Leishmania Mexicana promastigotes LmPfHT that are glucose transport deficient and complemented with the Plasmodium falciparum hexose transporter. Activity is measured by DNA content using SYBR green in vitro
[3] = target: Glucose transporter (Leishmania mexicana) (UniProt O61059); test: ST_JUDE_LEISH: Cytotoxicity at 2uM final concentration against transgenic Leishmania Mexicana promastigotes LmGT2 that are glucose transport deficient and complemented with the L. Mexicana glucose transporter 2. Activity is measured by DNA content using SYBR green in vitro

Solute carrier family 2, facilitated glucose transporter member 1 (Homo sapiens), sequence (P11166 whole entry): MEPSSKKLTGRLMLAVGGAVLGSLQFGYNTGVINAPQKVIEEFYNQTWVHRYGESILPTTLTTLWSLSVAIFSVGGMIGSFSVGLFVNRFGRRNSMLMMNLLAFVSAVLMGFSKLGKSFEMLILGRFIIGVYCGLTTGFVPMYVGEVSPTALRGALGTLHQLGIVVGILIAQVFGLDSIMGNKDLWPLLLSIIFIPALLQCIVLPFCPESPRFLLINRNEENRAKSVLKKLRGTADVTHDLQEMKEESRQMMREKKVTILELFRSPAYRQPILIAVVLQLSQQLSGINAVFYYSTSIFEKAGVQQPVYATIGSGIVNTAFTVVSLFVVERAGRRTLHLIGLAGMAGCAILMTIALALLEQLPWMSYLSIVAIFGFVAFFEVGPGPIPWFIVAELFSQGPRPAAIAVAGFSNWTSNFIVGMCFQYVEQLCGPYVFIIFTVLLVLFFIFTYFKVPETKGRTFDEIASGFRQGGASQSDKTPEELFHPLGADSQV

| SMILES | inhibition [1] | inhibition [2] | inhibition [3] |
| --- | --- | --- | --- |
| CC1(C)N=C(N)N=C(N)N1c1cccc(C(F)(F)F)c1 | -1.8% | -0.92% | -3.44% |
| CN(C)CCCOC(=O)c1cc2cc(-c3ccccc3)ccc2n1S(=O)(=O)Cc1ccccc1 | 5.88% | 10.6% | 1.19% |
| COc1cc2c(cc1O)[C@@H]1[C@H](O)[C@@H](O)C=C3CCN(C2)[C@H]31 | 4.04% | 3.79% | 1.58% |
| Cc1cc(C(F)(F)F)n2nc(C(=O)N(C)Cc3cncn3Cc3ccc(F)cc3)cc2n1 | 0.88% | 1.29% | 1.49% |
| CC(C)C[C@H](NC(=O)c1ccc(OCCN2CCOCC2)cc1)C(=O)N[C@H](/C=N/NC(=O)c1ccccc1)CCc1ccccc1 | 3.15% | 5.83% | 2.03% |
| CCCCCN1CCC(NS(=O)(=O)c2ccc(C(=O)Nc3cccc(C(F)(F)F)c3)cc2)C1 (configuration not stated) | 8.42% | 2.22% | 2.26% |
| O=S(=O)(NCCN1CCCC1)c1cccc(-c2cccc(CNCc3ccsc3)c2)c1 | -0.74% | -0.16% | 1.71% |
| OCCN1CCN(Cc2ccc(-c3cccc(-c4nc5cc(C(F)(F)F)ccc5[nH]4)c3)cc2)CC1 | 7.65% | 7.08% | 7.33% |
| Cc1nc2c(-n3cc(Cn4ccnc4)c4ccccc43)ncnc2n1-c1ccc(Cl)cc1Cl | 0.32% | 0.41% | -1% |
| CN1CCC(c2ccc(NC(=O)c3ccc(-c4cccc(C(F)(F)F)c4)o3)cc2)CC1 | 2.13% | 1.69% | 1.19% |
| CN(C)c1ccc(CN2CCCC(CNC(=O)c3ccc(-c4cccc(C(F)(F)F)c4)s3)C2)cc1 (configuration not stated) | 1.33% | 1.64% | -0.14% |
| C=CCOc1cccc2c1CCN(CCN1CCC(NC(=O)c3ccc(-c4ccc(Cl)cc4)cc3)CC1)C2 | 17.2% | 11.3% | 9.23% |
| CN1CCN(Cc2ccc(-c3ccc4c(Nc5cc(O)c(F)cc5Cl)ccnc4c3)o2)CC1 | 4.84% | 2.61% | 2.56% |
| Cc1cc(N/N=C/c2cccc([N+](=O)[O-])c2)c2cc(F)ccc2n1 | 2.55% | 1.82% | 0.14% |
| N=C(NC1CC1)c1ccc2[nH]c(CCCCCc3nc4cc(C(=N)NC5CC5)ccc4[nH]3)nc2c1 | -1.14% | -0.68% | 1.61% |
| Cc1cc(=NN=Cc2ccc(Cl)cc2)c2ccc(F)cc2[nH]1 | 2.07% | 2.71% | 1.54% |
| COc1ccc(S(=O)(=O)NC2CCN(c3ccnc4cc(Cl)ccc34)C2)cc1 (configuration not stated) | 4.03% | 1.1% | 0.63% |
| CCCCOC(=O)c1ccc(Nc2cc(C)nc3ccc(OC)cc23)cc1 | 14.7% | 12.5% | 6.35% |
| O=C(C1CCN(C(c2ccccc2)c2ccc(Cl)c(Cl)c2)CC1)N1CC=CC1 (configuration not stated) | 0.54% | 3.99% | -0.23% |
| CCCCN(CCCC)Cc1cc(Nc2ccnc3cc(Cl)ccc23)ccc1O | 4.85% | 8.01% | 4.18% |
| CN1CCC(N(C)C(=O)C=Cc2cn(-c3ccccc3)nc2-c2cc3ccccc3o2)CC1 | 3% | 1.17% | -0.25% |
| CS(=O)(=O)N(CC(O)Cn1c2ccc(Cl)cc2c2cc(Cl)ccc21)c1ccccc1 (configuration not stated) | 0.79% | 1.45% | 2.64% |
| O=C(Nc1ccc(-c2nc3ccccc3[nH]2)cc1)c1ccc(Cl)c([N+](=O)[O-])c1 | 1.55% | 1.9% | 1.41% |
| CC(C)C[C@H](NC(=O)c1cc2cc(OCCN3CCNCC3)ccc2o1)C(=O)NC1CC[C@@H](C)N(C(=O)Nc2ccc(Cl)cc2)CC1=O (some centres not stated) | 3.2% | 5.04% | 3.85% |
| O=C(Cn1c(CCc2cccc(F)c2F)nc(=O)c2ccccc21)N(CCCN1CCCCC1)Cc1ccc(-c2ccc(C(F)(F)F)cc2)cc1 | 2.28% | 3.25% | 1.99% |
| COc1cc(OC)c(NC(=O)C2c3ccccc3C(=O)N(CC(C)C)C2c2cccs2)cc1Cl (configuration not stated) | -4.11% | 2.33% | 5.96% |
| CNCCNCc1cccc(-c2ccc(-c3nc4cc(C(F)(F)F)ccc4[nH]3)s2)c1 | 2.35% | 3.82% | 1.39% |

| SMILES | inhibition [1] | inhibition [2] | inhibition [3] |
| --- | --- | --- | --- |
| OCCOCn1cnc2cnc(N[C@H]3OC[C@H](O)[C@@H](O)[C@@H]3O)nc21 | 0.99% | 2.06% | 1.69% |
| O=C(Nc1cccnc1)c1cc(-c2cccnc2)nc2ccc(Cl)cc12 | 6.95% | 2.76% | 1.98% |
| O=C(Nc1ccc2c(c1)CN(Cc1ccc(N3CCCC3)o1)CCC2)c1cncs1 | 1.6% | 1.62% | -0.45% |
| O=C(N[C@@H](CC1CCCCC1)C(=O)NC1CCCCCC1)c1ccc(O)c(-c2ccc(Cl)c(Cl)c2)c1 | -0.25% | 1.39% | 0.88% |
| COc1ccc2nccc([C@@H](O)CN3CCC(NC(=O)c4cccc(-c5cc(C)no5)c4)CC3)c2c1 | 1.35% | 0.14% | 0.08% |
| COc1cc2nc(Nc3ccc4c(ccn4Cc4ccccc4)c3)nc(Nc3ccc4c(ccn4Cc4ccccc4)c3)c2cc1OC | 1.55% | 1.97% | 3.43% |
| O=C(NC1CCC(CCN2CCc3ccc(-c4cnccn4)cc3CC2)CC1)c1cccc(-n2cccn2)c1 (configuration not stated) | 10.2% | 7.38% | 8.56% |
| COc1ccc2ncc(F)c(NC(=O)C3CCC(NCc4cc5cc(F)cc(F)c5[nH]4)CC3)c2n1 (configuration not stated) | 68.5% | 78.5% | 82.5% |
| COc1cccc(Nc2nc(C)cc(NC3CCCC3)n2)c1 | 21.5% | 9.71% | 5.08% |
| O=C(Nc1nccs1)c1cc(-c2cccnc2)nc2ccc(Br)cc12 | 7.77% | -0.8% | -0.59% |
| COc1ccc(CC(=O)NC2CCN(c3ccnc4cc(Cl)ccc34)C2)cc1 (configuration not stated) | -0.54% | -0.22% | -0.25% |
| CC1CCCN(Cc2cc(Cl)cc(Cl)c2O)C1 (configuration not stated) | -1.08% | -0.95% | -1.76% |
| CC(C)(C)c1ccc(OCCCON2C(=N)N=C(N)NC2(C)C)c(C(C)(C)C)c1 | 1.15% | 0.14% | 1.14% |
| COc1ccc(CN(C)CCCOc2ccc(NC(=O)c3cccc4c(=O)c5cccc(F)c5[nH]c34)cc2)cc1OC | 4.27% | 3.24% | 3.1% |
| O=C(/C=C/c1ccc(Cl)c(Cl)c1)NCCCCCN1CCCC(CNC(=O)c2sc3ccccc3c2Cl)C1 (configuration not stated) | -1.59% | -2.38% | 1.79% |
| OC(CNCCCc1ccccc1)c1cc(OCc2ccccc2)cc(OCc2ccccc2)c1 (configuration not stated) | 6.81% | 2.05% | 1.79% |
| CC[C@H](C)CNC(=O)c1cncc(-c2ccc(CN(C)C3CCN(C)CC3)cc2)c1 | 3.57% | 3.62% | 5.08% |
| CCn1c(-c2nonc2N)nc2c(-c3cccc(NC(=O)Nc4ccccc4OC)c3)ncc(OCCCN)c21 | 2.94% | 3.41% | 3.42% |
| CN1CCCC(CN2CCN(Cc3cccc(-c4cccc(-c5nc6ccccc6[nH]5)c4)c3)CC2)C1 (configuration not stated) | 1.59% | 2.2% | -0.86% |
| COc1ccc(NC(=O)Nc2ccc(Nc3nc(C)cc(N4CCCC4)n3)cc2)cc1 | 4.49% | 3.69% | 1.68% |
| CC(C(=O)N1CCCC1)N1CCN(C(c2ccccc2)c2ccccc2)CC1 (configuration not stated) | 2% | 2.36% | 2.74% |
| O=C(Nc1ccc(OC2CCN(Cc3ccccc3)CC2)c(Cl)c1)c1cccs1 | 2.31% | 4.54% | 4.68% |
| CC(C)(C)CCOC(=O)N1CCc2c(cc(O)c(O)c2Cl)C(c2ccc(O)cc2)C1 (configuration not stated) | -1.94% | 0.65% | 14% |
| Nc1nc(N)c2c(ccc3c2ccn3CCCF)n1 | 1.79% | 5.24% | 0.69% |
| COc1ccc2nccc([C@@H](O)CN3CCC(NC(=O)c4ccc(-c5ccc(C#N)cc5)cc4)CC3)c2c1 | 1.89% | 1.64% | 3.25% |
| Cc1cccc(C(=O)Nc2ccnc(N3CCC(N(C)Cc4ccccc4)CC3)c2)c1 | -1.46% | -0.98% | -0.83% |
| Cc1noc(C)c1-c1cccc(CNCc2ccc(-c3ccc(-c4nc5ccccc5[nH]4)s3)cc2)c1 | 1.82% | 1.38% | -0.04% |
